Screening results: PubChem BioAssay, National Center for Advancing Translational Sciences (NCATS)
Only some compounds are listed: those with a hit (about 9.5% of all), similar ones and a draw of the others.
Pf growth 96h = inhibits malaria parasite growth, 96 h; P. falciparum luciferase reporter growth, 96 h; Potency, µM (titrated, usually from 28.7 µM), inactives show top-dose activity change, negative = inhibition, most hits filed as inhibitors; 6.9% of 320,000 active; AID 504834; further: on the % scale 0 is the no-effect control and ±100 the full control effect
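Cell-based qHTS: luciferase-tagged P. falciparum in erythrocytes (2% hematocrit, 0.05% parasitemia final) incubated with compounds for 96 hours, 37 C, 5% CO2; luciferase detection reagent then added and luminescence measured.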
NS1 inh = blocks influenza NS1 protein function; Potency, µM (top dose mostly 46.1 µM), without a hit: at the highest dose activity, positive = more growth; 0.4% of 270,000 active; calls by dose curve; further: actives are rising curves; nearly all actives have a fitted effect of over 50% in size
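A cell-based growth assay was used: compounds that relieve NS1-induced slow growth of budding yeast raise OD600. Assay medium was yeast nitrogen base with ammonium sulphate and -URA supplement, pH 6.0, with 2% galactose.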
RE007 growth inh = less growth of the S. pombe RE007 Vpr strain. S. pombe RE007 Vpr strain, BacTiter-Glo ATP luminescence, 24 h. Potency, µM (series often up to 92.2 µM), for inactives: at the top dose activity change, negative = less growth, actives largely listed as inhibitors. 0.21% of 360,000 active; active means well fitted falling curve with a large enough effect; inconclusive means small, poorly fitted or top-dose-only effect; inactive means no such curve, though single readings can be large or run the other way; further: on the % scale 0 is the no-effect control and ±100 the full control effect; nearly all actives have a fitted effect of over 50% in size
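Fission yeast strain RE007, carrying one chromosomally integrated HIV-1 vpr copy, was seeded at OD 0.01 in PMG+AL medium with 23 nL pinned compound. After 24 h at 30 °C and 99% humidity, viability was read by BacTiter-Glo luminescence.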
Pf growth 48h = P. falciparum growth inhibition at 48 hours (one generation); Potency, µM (top dose mostly 28.7 µM), inactives show top-dose activity change, negative = inhibition, actives largely listed as inhibitors; P. falciparum luciferase growth in erythrocytes, 48 h; 5.9% of 310,000 active; further: on the % scale 0 is the no-effect control and ±100 the full control effect
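Compounds are pin-transferred into medium, infected erythrocytes (2% hematocrit, 0.1% parasitemia final) are added, and plates sit one parasite generation at 37 C in 5% CO2. Detection reagent is then added and luminescence measured.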
SARS PLpro yeast = SARS-CoV PLP inhibition in yeast; S. cerevisiae expressing SARS-CoV PLpro, growth rescue; 0.19% of 330,000 active; Potency, µM (series often up to 32.9 µM), for inactives: top-dose activity, positive = growth rescue, actives largely listed as activators; AID 485353; calls by dose curve; further: 0% is about no effect; nearly all actives have a fitted effect of over 55% in size
The depositor's hits bear a star; ? = inconclusive; . = no result shown; [ ] = remark or other dose. Unless noted, the call rests on the fitted dose curve; in most records, active means well fitted inhibition curve with a large enough effect; inconclusive means small, poorly fitted or top-dose-only effect, or another doubt; inactive means no such curve, though single readings can be large or run the other way. Potency means the concentration at half of the fitted maximal effect.

SMILES | Pf growth 96h | NS1 inh | RE007 growth inh | Pf growth 48h | SARS PLpro yeast
CCN(C[C@H]1N[C@@](CC)(C(=O)OC)[C@H]2C(=O)N(Cc3ccccc3)C(=O)[C@@H]12)C(=O)NC(C)C | . | . | 12% | . | 1%
Cc1ccc(Cn2c(=N)c(C(=O)NCc3ccco3)cc3c(=O)n4ccccc4nc32)cc1 | 0% | 7% | -9% | 4.1µM* | 23%
C=C(C)Cn1c2ccc(NC(=O)NCc3ccc(F)cc3)cc2c(=O)n1C | . | . | 0%[18.4 µM] | . | .
O=C(Nc1cccnc1)c1cc(Br)c(Br)s1 | 12µM* | . | ? | ? | -3%
CCCCc1nnc(NC(=O)c2ccccc2OCc2c(C)noc2C)s1 | 0.93µM* | . | 11% | 9.3µM* | 14%
COc1ccc(-c2csc(N(C)C(=O)c3cccs3)n2)cc1 | -1% | 2% | -12% | 87% | 1%
CN(C)S(=O)(=O)N1CCC(Oc2ccc(C(=O)NC3CCCCC3)cc2)CC1 | 13µM* | 0% | -6% | ? | -1%
COc1cc(C2Nc3ccc4ccccc4c3C3=C2C(=O)CC(C)(C)C3)ccc1OCC(=O)O (configuration not stated) | 0.93µM* | ? | -1% | ? | -4%
Clc1ccc(OCCCc2nc(-c3cccnc3)no2)c(Cl)c1 | 9.3µM* | -88% | 5% | 6% | -27%
CCN(CC)CCNC1=NCCn2c1cc1cc(OC)ccc12 | ? | 3% | -2% | . | -6%
O=C(Nc1ccccc1F)C1COc2ccccc2O1 (configuration not stated) | ? | -13% | -12% | 8% | 4%
O=C(CSc1nnnn1C1CCCC1)NCc1ccc2c(c1)OCO2 | 10µM* | -11% | 2% | 4% | 4%
COc1cccc(OC)c1C(=O)NC1C(=O)N2C1SC(C)(C)C2C(=O)O (configuration not stated) | -3% | . | . | 3% | .
C/C(=N\NC(=O)c1cccc(N/N=C(\C)c2ccc([N+](=O)[O-])cc2)c1)c1ccc([N+](=O)[O-])cc1 | 4.1µM* | 5% | 7% | 1.7µM* | 4%
COCc1cn(CC(=O)c2sc(NC(=O)C(C)(C)C)nc2C)nn1 | . | . | 2% | . | .
C/C(=N\N1CCCCC1c1cccnc1)c1c(O)n(C2CCCCC2)c(=S)[nH]c1=O (configuration not stated) | 3.3µM* | 33% | -18% | 9.3µM* | -9%
CCN(CC)c1ccc(NC(=O)CNCc2ccccc2Cl)c(C)c1 | ? | 0% | -4% | 2%[0.00184 µM] | 1%
N=c1n(Cc2ccccc2)c2ccccc2n1CC(O)COc1ccc(Cl)cc1Cl (configuration not stated) | 0% | 4% | 15% | ? | 0%
COc1ccc([C@@]2(C(C)C)ON(c3ccccc3C(F)(F)F)C2=O)cc1 | 0.29µM* | . | -3% | 0.33µM* | 0%
CC1=C(C(=O)OCc2ccccc2)C(c2ccc3ccccc3c2)NC(=O)N1CCCCCC(=O)O (configuration not stated) | 10µM* | 3% | 5% | ? | -1%
CC1CCCN(C(=O)c2ccc(NS(=O)(=O)c3cccc([N+](=O)[O-])c3)cc2)C1 (configuration not stated) | 8% | . | -8% | ? | 12%
OC1(c2ccc(Cl)cc2)CCN(Cc2cn[nH]c2-c2ccc(F)cc2)CC1 | ? | -2% | 16% | 13µM* | 0%
CCC(C(=O)NCCc1c[nH]c2cc(OC)ccc12)c1ccccc1 (configuration not stated) | -18% | -7% | -13% | -19% | 0%
O=C(CCNc1ccccc1)c1ccc2c(c1)OCO2 | -18% | -81% | 32µM* | 74% | -14%
CCNc1nc(NC(C)C)nc(ON=C(C)C)n1 | ? | -3% | . | 8.3µM* | 9%
O=C(/C=C/c1cccc(Cl)c1)Nn1c(-c2cccs2)nc2ccccc2c1=O | 2.1µM* | 5% | -11% | -1% | -22%
O=C(CSc1ncnc2c1sc1ccccc12)Nc1ccc(Br)cc1 | 13µM* | 20% | 50% | -2% | 2%
CCN(CC)CCCNC(=O)CCn1nc(-c2ccccc2)ccc1=O | -9% | 5% | -2% | 34% | 1%
